# Records with an inconclusive call do not appear. Active and inactive are the calls of the source. How the source made its calls: active means hit-call score of the fitted dose curve at least 0.9, where 1 is the maximum; inconclusive means response in the unintended direction; inactive means score below 0.9.
# Assays:
# [1] = TOX21_p53_BLA_p2_viability: Viability Assessment in the Tox21 HCT-116 p53 Agonism Beta-lactamase Assay, Phase 2 (AID 2283591);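 further: compound exposure lasted 16 h at 37 °C; actives lower the ATP signal meaning cytotoxicity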
# Outline: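 Cytotoxicity readout: CellTiter-Glo ATP luminescence, 30 min at room temperature, after the beta-lactamase read. Cells were HCT116 exposed 16 h at 37C to compounds pin-transferred at 217-fold dilution from DMSO stocks.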
# [2] = biological target: Cellular tumor antigen p53 (Homo sapiens) (UniProt P04637); test: TOX21_p53_BLA_p2_ratio: Tox21 HCT-116 p53 Agonism Beta-lactamase Assay, Ratio, Phase 2 (AID 2283592)
# Sequence of Cellular tumor antigen p53 (Homo sapiens) (P04637 whole entry, looked up): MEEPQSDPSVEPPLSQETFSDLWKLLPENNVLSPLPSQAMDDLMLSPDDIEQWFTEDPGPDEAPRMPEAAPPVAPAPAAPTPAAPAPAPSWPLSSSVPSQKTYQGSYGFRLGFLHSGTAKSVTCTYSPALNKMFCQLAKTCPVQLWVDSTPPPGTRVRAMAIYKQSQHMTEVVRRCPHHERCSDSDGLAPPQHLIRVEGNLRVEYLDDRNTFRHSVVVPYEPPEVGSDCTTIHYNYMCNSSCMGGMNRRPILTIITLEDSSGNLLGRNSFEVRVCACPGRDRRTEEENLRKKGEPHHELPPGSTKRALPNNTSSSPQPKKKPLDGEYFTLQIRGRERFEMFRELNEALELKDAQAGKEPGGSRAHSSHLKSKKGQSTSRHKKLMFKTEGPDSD
# Outline: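 Plated HCT116 p53-bla cells (4000/well) received compound after 5 h, then 16 h at 37C/5% CO2. CCF4-AM added, 2 h RT. Ratio of 460 to 530 nm emission taken as the p53 reporter signal.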
# [3] = TOX21_p53_BLA_p3_viability: Viability Assessment in the Tox21 HCT-116 p53 Agonism Beta-lactamase Assay, Phase 3 (AID 2283593);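 further: cells exposed to compound for 16 h before reading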
# Outline: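 Cellular ATP was quantified by CellTiter-Glo luminescence, read after 30 min at room temperature. Beforehand, HCT116 cells (4000/well) received compound 5 h post-seeding, 217-fold diluted from DMSO, then incubated 16 h at 37C.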
# [4] = biological target: Cellular tumor antigen p53 (Homo sapiens) (UniProt P04637); test: TOX21_p53_BLA_p3_ratio: Tox21 HCT-116 p53 Agonism Beta-lactamase Assay, Ratio, Phase 3 (AID 2283596)
# Outline: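 Cells were seeded at 4000/well, rested 5 h at 37C, then dosed with DMSO compound solutions (217-fold dilution) for 16 h. CCF4-AM substrate was loaded for 2 h at room temperature, and the 460/530 nm emission ratio was fitted for gain of signal versus DMSO.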
# [5] = TOX21_p53_BLA_p4_viability: Viability Assessment in the Tox21 HCT-116 p53 Agonism Beta-lactamase Assay, Phase 4 (AID 2283597);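 further: hits lower the luminescence signal meaning cytotoxicity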
# Outline: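 Readout: ATP luminescence (CellTiter-Glo), measured 30 min after reagent addition at RT. The reagent followed a 2 h CCF4-AM incubation, and the cells had been exposed to compound for 16 h at 37C.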
# [6] = biological target: Cellular tumor antigen p53 (Homo sapiens) (UniProt P04637); test: TOX21_p53_BLA_p5_ratio: Tox21 HCT-116 p53 Agonism Beta-lactamase Assay, Ratio, Phase 5 (AID 2283599)
# Outline: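 Beta-lactamase reporter ratio (blue 460 nm over green 530 nm, 405 nm excitation) after 2 h CCF4-AM loading, in HCT-116 cells exposed 16 h at 37 C to compounds pinned at 217-fold dilution. Increases relative to DMSO baseline scored.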
# [7] = TOX21_p53_BLA_p5_viability: Viability Assessment in the Tox21 HCT-116 p53 Agonism Beta-lactamase Assay, Phase 5 (AID 2283600)
# Outline: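 Workflow: seed 4000 cells per well, wait 5 h, add compounds (DMSO, 217-fold dilution), incubate 16 h, load CCF4-AM 2 h, add CellTiter-Glo, read luminescence after 30 min.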
# [8] = biological target: Cellular tumor antigen p53 (Homo sapiens) (UniProt P04637); test: TOX21_p53_BLA_p4_ratio: Tox21 HCT-116 p53 Agonism Beta-lactamase Assay, Ratio, Phase 4 (AID 2283601)
# Outline: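 Signal is the blue/green (460nm/530nm) ratio of cleaved versus uncleaved CCF4-AM substrate, read after 2 h substrate loading. Cells were HCT116 carrying the p53-responsive beta-lactamase reporter, dosed 16 h at 37C, 5% CO2; CellTiter-Glo measured in parallel.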
SMILES,outcome [1],outcome [2],outcome [3],outcome [4],outcome [5],outcome [6],outcome [7],outcome [8],AC50 [1],AC50 [2],AC50 [3],AC50 [4],AC50 [5],AC50 [6],AC50 [7],AC50 [8]
CCc1cccc(CC)c1NC(=O)CN(CC(=O)O)CC(=O)O,inactive,inactive,inactive,inactive,inactive,inactive,inactive,inactive,–,–,–,–,–,–,–,–
C#C[C@]1(OC(C)=O)CC[C@H]2[C@@H]3CCC4=C/C(=N/O)CC[C@@H]4[C@H]3CC[C@@]21CC,–,–,–,–,–,–,–,–,37.2 µM (active),40.4 µM (active),38.7 µM (active),42.8 µM (active),38.2 µM (active),40.6 µM (active),37.1 µM (active),39.5 µM (active)
CC1CCCO1 (stereo not drawn),inactive,inactive,inactive,inactive,inactive,–,inactive,inactive,–,–,–,–,–,85.2 µM (active),–,–
N=C(N)c1ccc(OCCCOc2ccc(C(=N)N)cc2)cc1,inactive,inactive,inactive,inactive,inactive,inactive,inactive,inactive,–,–,–,–,–,–,–,–
Cc1c(C)n(Cc2ccccc2)c2ccc(C(=O)OCCN(C)C)cc12,inactive,inactive,inactive,inactive,–,inactive,inactive,inactive,–,–,–,–,18.3 µM (active),–,–,–
O=C(Nc1ncc([N+](=O)[O-])s1)c1cccs1,inactive,–,–,inactive,–,inactive,inactive,inactive,–,25 µM (active),8.44 µM (active),–,13.4 µM (active),–,–,–
CCN(CC)C(=O)/C(C#N)=C/c1cc(O)c(O)c([N+](=O)[O-])c1,inactive,–,inactive,inactive,inactive,inactive,inactive,inactive,–,33.7 µM (active),–,–,–,–,–,–
Cc1ncc(C[n+]2csc(CCOP(=O)(O)O)c2C)c(N)n1,inactive,inactive,inactive,inactive,inactive,inactive,inactive,inactive,–,–,–,–,–,–,–,–
CC[C@@H](C(=O)O)[C@@H]1O[C@@H]([C@@H](C)[C@H](O)[C@H](C)C(=O)[C@H](CC)[C@H]2O[C@]3(C=C[C@@H](O)[C@]4(CC[C@@](C)([C@H]5CC[C@](O)(CC)[C@H](C)O5)O4)O3)[C@H](C)C[C@@H]2C)[C@@H](C)C[C@@H]1C,inactive,–,inactive,–,inactive,–,inactive,–,–,4.53 µM (active),–,7.64 µM (active),–,7.63 µM (active),–,5.21 µM (active)
Cn1c(O)c(N=NC(N)=S)c2ccccc21,inactive,inactive,inactive,inactive,inactive,inactive,inactive,inactive,–,–,–,–,–,–,–,–
Cc1cnc(C(=O)O)c[n+]1[O-],inactive,inactive,inactive,inactive,inactive,inactive,inactive,inactive,–,–,–,–,–,–,–,–
CO[C@H]1/C=C/O[C@@]2(C)Oc3c(C)c(O)c4c(O)c(c(/C=N/N5CCN(C6CCCC6)CC5)c(O)c4c3C2=O)NC(=O)/C(C)=C\C=C\[C@H](C)[C@H](O)[C@@H](C)[C@@H](O)[C@@H](C)[C@H](OC(C)=O)[C@@H]1C,–,–,–,–,–,–,–,–,33.8 µM (active),43.8 µM (active),35.3 µM (active),42.8 µM (active),37.2 µM (active),43.2 µM (active),42.8 µM (active),36.8 µM (active)
NCCS,inactive,inactive,inactive,inactive,inactive,inactive,inactive,inactive,–,–,–,–,–,–,–,–
CC1CC(OC(=O)C(O)c2ccccc2)CC(C)(C)C1 (stereo not drawn),inactive,inactive,inactive,inactive,inactive,inactive,inactive,inactive,–,–,–,–,–,–,–,–
CC1(C)S[C@@H]2[C@H](NC(=O)C(C(=O)O)c3ccccc3)C(=O)N2[C@H]1C(=O)O (stereo partly drawn),inactive,inactive,inactive,inactive,inactive,inactive,inactive,inactive,–,–,–,–,–,–,–,–
O=C(O)Cc1sc(-c2ccccc2)nc1-c1ccc(Cl)cc1,inactive,inactive,inactive,inactive,inactive,inactive,inactive,inactive,–,–,–,–,–,–,–,–
CC(C)COC(=O)COc1cc(Cl)c(Cl)cc1Cl,inactive,inactive,inactive,inactive,inactive,inactive,inactive,inactive,–,–,–,–,–,–,–,–
CC(NCCC(c1ccccc1)c1ccccc1)c1ccccc1 (stereo not drawn),–,–,inactive,inactive,–,–,inactive,–,26.6 µM (active),33.9 µM (active),–,–,32.5 µM (active),35.8 µM (active),–,39.4 µM (active)
CCOC(=O)/C=C(C)/C=C/C=C(C)/C=C/c1c(C)cc(OC)c(C)c1C,inactive,inactive,inactive,inactive,inactive,inactive,inactive,inactive,–,–,–,–,–,–,–,–
CC(C)(C)CC(C)(C)c1ccccc1O,–,–,–,–,–,–,–,–,74.6 µM (active),75.3 µM (active),68.9 µM (active),77.8 µM (active),65.9 µM (active),81.5 µM (active),68 µM (active),81.7 µM (active)
CCCCCCCC[N+](CCCCCCCC)(CCCCCCCC)CCCCCCCC,–,–,–,–,–,–,–,–,18.9 µM (active),54.8 µM (active),29.3 µM (active),56.2 µM (active),36.2 µM (active),64.1 µM (active),34 µM (active),64.5 µM (active)
CC(C(=O)O)c1ccc(C2CCCCC2)c2ccccc12 (stereo not drawn),inactive,inactive,inactive,inactive,–,inactive,inactive,inactive,–,–,–,–,31.1 µM (active),–,–,–
CCOC(=O)COc1ccc2c(=O)cc(-c3ccccc3)oc2c1,inactive,inactive,inactive,inactive,inactive,inactive,inactive,inactive,–,–,–,–,–,–,–,–

SMILES,outcome [1],outcome [2],outcome [3],outcome [4],outcome [5],outcome [6],outcome [7],outcome [8],AC50 [1],AC50 [2],AC50 [3],AC50 [4],AC50 [5],AC50 [6],AC50 [7],AC50 [8]
CCCN1C[C@H](CSC)C[C@@H]2c3cccc4[nH]cc(c34)C[C@H]21,inactive,inactive,inactive,inactive,inactive,inactive,inactive,inactive,–,–,–,–,–,–,–,–
NCCOCCN,inactive,inactive,inactive,inactive,inactive,inactive,inactive,inactive,–,–,–,–,–,–,–,–
N=C(N)c1ccc(OCCCOc2ccc(C(=N)N)cc2Br)c(Br)c1,inactive,inactive,inactive,inactive,inactive,inactive,inactive,inactive,–,–,–,–,–,–,–,–
CCOC(=O)Nc1ccc(NCc2ccc(F)cc2)nc1N,inactive,inactive,inactive,inactive,inactive,inactive,inactive,inactive,–,–,–,–,–,–,–,–
O=c1cccccc1O,inactive,inactive,inactive,inactive,inactive,inactive,inactive,inactive,–,–,–,–,–,–,–,–
C=CCNC1=C2C[C@@H](C)C[C@H](OC)[C@H](O)[C@@H](C)/C=C(\C)[C@H](OC(N)=O)[C@@H](OC)/C=C\C=C(/C)C(=O)NC(=CC1=O)C2=O,inactive,–,inactive,–,inactive,–,inactive,–,–,0.189 µM (active),–,0.19 µM (active),–,0.183 µM (active),–,0.147 µM (active)
CN1CC(=O)N/C1=N/C(=O)Nc1cccc(Cl)c1,inactive,inactive,inactive,inactive,inactive,inactive,inactive,inactive,–,–,–,–,–,–,–,–
CCC(C)Nc1ccc(NC(C)CC)cc1 (stereo not drawn),–,inactive,–,–,–,inactive,–,inactive,15.1 µM (active),–,22.4 µM (active),46.8 µM (active),19.2 µM (active),–,30.1 µM (active),–
CCCC(C)c1ccccc1O (stereo not drawn),inactive,inactive,inactive,inactive,inactive,inactive,inactive,inactive,–,–,–,–,–,–,–,–
O=C1c2cccc(O)c2C(=O)c2c(O)cccc21,inactive,inactive,inactive,inactive,inactive,inactive,inactive,inactive,–,–,–,–,–,–,–,–
C=C1/C(=C\C=C2/CCC[C@]3(C)[C@@H]([C@H](C)CCCC(C)(C)O)CC[C@@H]23)C[C@@H](O)C[C@@H]1O,–,–,–,–,–,–,–,–,19.8 µM (active),37.8 µM (active),24.5 µM (active),25.4 µM (active),13 µM (active),27 µM (active),21 µM (active),26.1 µM (active)
CC(C)=CCOc1ccc(/C=C/C(=O)c2ccc(OCC=C(C)C)cc2OCC(=O)O)cc1,–,–,–,–,–,–,inactive,–,8 µM (active),6.92 µM (active),14.9 µM (active),13.8 µM (active),7.92 µM (active),9.9 µM (active),–,7.21 µM (active)
O=C(O)CCC(=O)C(=O)O,inactive,inactive,inactive,inactive,inactive,inactive,inactive,inactive,–,–,–,–,–,–,–,–
C(=C\c1ccccc1)/CN1CCN(C(c2ccccc2)c2ccccc2)CC1,inactive,inactive,inactive,inactive,inactive,inactive,inactive,inactive,–,–,–,–,–,–,–,–
CCN(CC)CCCN(c1ccccc1)C1Cc2ccccc2C1,–,–,–,–,–,–,–,–,9.12 µM (active),23.3 µM (active),26.6 µM (active),36.3 µM (active),2.11 µM (active),36.7 µM (active),30.6 µM (active),23 µM (active)
CC1=CC(C)(C)Nc2ccccc21,inactive,inactive,inactive,inactive,inactive,inactive,inactive,inactive,–,–,–,–,–,–,–,–
CC(C)(C)NCC(O)CSc1nc(-c2ccc(C(N)=O)s2)cs1 (stereo not drawn),inactive,inactive,inactive,inactive,inactive,inactive,inactive,inactive,–,–,–,–,–,–,–,–
CCCCC(CC)COCCCN (stereo not drawn),inactive,inactive,inactive,inactive,inactive,inactive,inactive,inactive,–,–,–,–,–,–,–,–
CCCCCCCCCCCCCCCCOCCOCCOCCOCCOCCOCCOCCOCCOCCOCCOCCOCCOCCOCCOCCOCCOCCOCCOCCOCCO,–,–,–,–,–,–,–,–,30.1 µM (active),29.5 µM (active),6.03 µM (active),11.7 µM (active),34.5 µM (active),41.4 µM (active),33.3 µM (active),43.5 µM (active)
O=S(=O)(O)CC(S)CS (stereo not drawn),inactive,inactive,inactive,inactive,inactive,inactive,inactive,inactive,–,–,–,–,–,–,–,–
CCCC(C(=O)OCCN(CC)CC)(c1ccccc1)c1ccccc1,inactive,inactive,inactive,inactive,–,inactive,inactive,inactive,–,–,–,–,31.2 µM (active),–,–,–
CC(=O)OCCN(CCOC(C)=O)c1ccc(N=Nc2ccc([N+](=O)[O-])cc2C#N)cc1,inactive,inactive,inactive,inactive,inactive,inactive,inactive,inactive,–,–,–,–,–,–,–,–
CCCCC(CC)CN1CN(CC(CC)CCCC)CC(C)(N)C1 (stereo not drawn),inactive,inactive,inactive,inactive,inactive,inactive,inactive,inactive,–,–,–,–,–,–,–,–

# From PubChem BioAssay (EPA / NIEHS)
